Among the data in PubChem BioAssay (NCATS) are Potency, outcome and activation values, retold here.

Values joined by “and” are separate entries in the source; they are usually repeats but may differ in a detail not shown here. Identical values can stand only once. Results filed as inconclusive are left out. Active and inactive are the calls of the source. Unless noted, calls follow the shape of the dose curve; as a rule, active = well fitted curve in the direction sought with a large enough effect; inconclusive = small, poorly fitted or top-dose-only effect, or another doubt; inactive = no such curve, though single readings can be large; an effect the other way counts as inactive or inconclusive.

Assay [1] can be described thus: S16 Schwann cell viability assay (CellTiter-Glo assay) (AID 624031).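 Also: native untransfected S16 rat Schwann cells; cellular ATP luminescence as a viability measure; plate controls were DMSO-treated cells for no effect and cell-free wells for full effect; nearly all actives have a fitted effect of over 70% in size.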 The note with it: S16 rat Schwann cells viability, 24 h; series mostly up to 57.5 µM. In a few lines:
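Cells were seeded at 500-750 per well in phenol red-free DMEM with 10% FBS and left overnight. Compounds or DMSO were pinned in, incubation ran 24 h at 37 °C/5% CO2, then CellTiter-Glo reagent was added and luminescence measured.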

A short description of assay [2]: S16 Schwann cell PMP22 intronic element firefly luciferase assay (AID 624032).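 Also: plate controls were DMSO for no effect and PTC124 positive control mean for full effect; nearly all actives have a fitted effect of over 30% in size.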 To be noted: S16 rat Schwann cells, PMP22 element FLuc, 24 h; series mostly up to 57.5 µM. In short, it runs like this: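 Luciferase reporter of PMP22 intronic-element expression in stably transfected S16 rat Schwann cells, read by ONE-Glo luminescence after 24 h compound exposure at 37 C. Activity scaled between DMSO (0%) and positive-control PTC124; concentration-effect curves quality-classified.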

The nature of assay [3]: S16 Schwann cell PMP22 intronic element beta-lactamase assay (AID 624044; calls by dose curve;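 also: 0% = DMSO and -100% = potassium clavulanate positive control; nearly all actives have a fitted effect of over 15% in size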). To be noted: S16 rat Schwann cells, PMP22 element beta-lactamase FRET, 24 h; ratio activity, negative = inhibition: at 38.3 µM (top of the series) unless noted. In a few lines: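 Beta-lactamase reporter under a PMP22 intronic regulatory element in stable S16 rat Schwann cells; 24 h compound exposure. 460 nm blue signal normalized between DMSO (0%) and potassium clavulanate, with 535 nm FRET tracking viability; curves classed by r2 and response.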

The test system of a further assay is 3D7. Description: qHTS profiling for inhibitors of Plasmodium falciparum proliferation (AID 504749). Also: nearly all actives have a fitted effect of over 60% in size. Also: potency is read from the fitted curve at half-maximal effect.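 As to activity, negative = inhibition: 0% = DMSO vehicle and full inhibition = artemisinin control.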 To be noted: P. falciparum in erythrocytes, SYBR Green DNA, 72 h; series mostly up to 28.7 µM. In a few lines:
(§1)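 SYBR Green fluorescence of parasite DNA, read after lysis and overnight dark incubation, measured growth over 72 h in erythrocyte culture at 0.3% parasitemia and 2.5% hematocrit. Data normalised to DMSO and 0.29 uM artemisinin, with plate-drift correction.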

In the next assay the test system is 7G8. Described as above. To be noted: P. falciparum in erythrocytes, SYBR Green DNA, 72 h; series mostly up to 12.8 µM. In a few lines: as §1
The subject of the next assay is CP237. Described as above. The note with it: P. falciparum in erythrocytes, SYBR Green DNA, 72 h; series mostly up to 28.7 µM. In a few lines: as §1
The test system of another assay is CP260. Described as above. To be noted: P. falciparum in erythrocytes, SYBR Green DNA, 72 h; series mostly up to 28.7 µM. In a few lines: as §1
In another assay the test system is CP297. The description is as above. The note with it: P. falciparum in erythrocytes, SYBR Green DNA, 72 h; series mostly up to 28.7 µM. In short, it runs like this: as §1
In another assay the test system is DIV14. The description is as above. The note with it: P. falciparum in erythrocytes, SYBR Green DNA, 72 h; series mostly up to 28.7 µM. In short, it runs like this:
as §1

The next assay deals with DIV17. The description is as above. The note with it: P. falciparum in erythrocytes, SYBR Green DNA, 72 h; series mostly up to 28.7 µM. In a few lines: as §1
Another assay concerns Dd2. The description is as above. To be noted: P. falciparum in erythrocytes, SYBR Green DNA, 72 h; series mostly up to 28.7 µM. In a few lines: as §1
For another assay, the system named is GB4. The description is as above. The note with it: P. falciparum in erythrocytes, SYBR Green DNA, 72 h; series mostly up to 28.7 µM. In short, it runs like this:
as §1

Another assay relates to ICS. The assay is described as above. To be noted: P. falciparum in erythrocytes, SYBR Green DNA, 72 h; series mostly up to 28.7 µM. In a few lines:
as §1

The next assay relates to TAB113. The description is as above. To be noted: P. falciparum in erythrocytes, SYBR Green DNA, 72 h; series mostly up to 28.7 µM. In short, it runs like this:
as §1

In a further assay the test system is W2. The description is as above. To be noted: P. falciparum in erythrocytes, SYBR Green DNA, 72 h; series mostly up to 12.8 µM. In a few lines:
as §1

For assay [4], the target named is Bile acid receptor (Homo sapiens) (UniProt Q96RI1). Description: qHTS assay for small molecule antagonists of farnesoid X receptor signaling (AID 588526; calls by dose curve; also: % is scaled to controls: 0 for no effect and ±100 for the full control effect). To be noted: HEK293T FXR-UAS-bla, beta-lactamase ratio, antagonist mode; series mostly up to 76.7 µM. In short, it runs like this:
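Beta-lactamase reporter antagonist mode: HEK293T FXR-UAS-bla cells, titrated compound, CDCA stimulation, 16 h 37 C, CCF4 dye 2 h RT. Data normalized to CDCA 50 uM and DMSO; Hill-fit IC50.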

The target in assay [5] is Glucocorticoid receptor (Homo sapiens) (UniProt P04150). Description: qHTS assay for small molecule agonists of glucocorticoid receptor signaling (AID 588532; active = well fitted curve in the direction sought with a large enough effect in the signal ratio, with a control signal flat; the % refers to the signal ratio;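 also: 100% = dexamethasone at 0.1 µM and 0% = DMSO only wells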). The note with it: HeLa MMTV-bla, beta-lactamase ratio, agonist, 18 h; hits give high values; percent of dexamethasone control, DMSO zero. In short, it runs like this: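 Using MMTV-bla HeLa cells in medium with 1% stripped FBS and 25 mM HEPES, compounds were titrated and incubated overnight-length (18 h). Beta-lactamase cleavage of CCF4 was quantified by dual-emission fluorescence.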
Glucocorticoid receptor (Homo sapiens), sequence (P04150 whole entry, looked up): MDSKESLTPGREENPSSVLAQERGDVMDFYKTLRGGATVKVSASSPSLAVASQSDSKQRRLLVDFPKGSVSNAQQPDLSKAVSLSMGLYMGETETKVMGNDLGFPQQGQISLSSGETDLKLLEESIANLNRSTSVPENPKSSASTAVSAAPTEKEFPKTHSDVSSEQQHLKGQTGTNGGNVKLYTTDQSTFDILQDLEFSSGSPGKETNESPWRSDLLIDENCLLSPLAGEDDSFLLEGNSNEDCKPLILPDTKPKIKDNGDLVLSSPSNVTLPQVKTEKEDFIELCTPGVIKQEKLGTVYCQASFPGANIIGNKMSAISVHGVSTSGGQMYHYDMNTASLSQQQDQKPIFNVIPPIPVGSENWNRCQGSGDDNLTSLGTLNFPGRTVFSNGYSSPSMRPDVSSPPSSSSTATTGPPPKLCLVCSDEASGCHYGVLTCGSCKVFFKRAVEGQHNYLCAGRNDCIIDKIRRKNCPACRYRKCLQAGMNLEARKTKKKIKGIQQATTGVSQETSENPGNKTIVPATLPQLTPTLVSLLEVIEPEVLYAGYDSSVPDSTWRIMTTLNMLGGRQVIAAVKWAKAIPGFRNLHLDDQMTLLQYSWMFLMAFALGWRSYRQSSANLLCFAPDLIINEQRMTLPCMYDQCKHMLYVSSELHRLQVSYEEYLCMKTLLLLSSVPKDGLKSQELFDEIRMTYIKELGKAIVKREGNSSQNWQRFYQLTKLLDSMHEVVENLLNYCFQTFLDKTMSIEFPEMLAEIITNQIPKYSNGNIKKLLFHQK

Assay [6] concerns the target Peroxisome proliferator-activated receptor gamma (Homo sapiens) (UniProt P37231). Description: qHTS assay for small molecule antagonists of peroxisome proliferator-activated receptor gamma signaling (AID 588537; active = well fitted inhibition curve with a large enough effect in the signal ratio, with a control signal flat, not every such curve was filed as active; the % refers to the signal ratio;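 also: reporter cells co-stimulated with 50 nM rosiglitazone agonist during compound treatment; % of control where 0% means no effect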). To be noted: HEK293 PPARg-UAS-bla, beta-lactamase ratio, antagonist mode; series mostly up to 76.8 µM. In a few lines: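 Antagonist-mode β-lactamase reporter screen run as a titration series. HEK293 PPARγ-UAS-bla cells are stimulated with rosiglitazone (50 nM final) for 16 h, then CCF4 is read at 460/530 nm. Data are scaled between DMSO and rosiglitazone and fitted to the Hill equation.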

Assay [7] in a line: qHTS assay for small molecule activators of the human pregnane X receptor (PXR) signaling pathway (AID 720659; call rule not given here; also: 0% is about no effect). To be noted: DPX-2 HepG2 CYP3A4-luciferase, 24 h; series mostly up to 92.3 µM.
The nature of assay [8]: qHTS assay for small molecule activators of the nuclear factor-kappa B (NF-kB) signaling pathway (AID 651749; active = well fitted activation curve with a large enough effect in the signal ratio; the % refers to the signal ratio; also: % of control where 0% means no effect). The note with it: NF-kB-bla ME-180 cells, beta-lactamase FRET ratio, 16 h; activation: hits give high values. In a few lines: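 Activation measured after 16 hr compound treatment at 37C, 5% CO2, of 2,000 ME-180 cells/well stably expressing an NF-kB response element–driven beta-lactamase reporter, via FRET-disruption fluorescence.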

Peroxisome proliferator-activated receptor gamma (Homo sapiens), sequence (P37231 whole entry, looked up): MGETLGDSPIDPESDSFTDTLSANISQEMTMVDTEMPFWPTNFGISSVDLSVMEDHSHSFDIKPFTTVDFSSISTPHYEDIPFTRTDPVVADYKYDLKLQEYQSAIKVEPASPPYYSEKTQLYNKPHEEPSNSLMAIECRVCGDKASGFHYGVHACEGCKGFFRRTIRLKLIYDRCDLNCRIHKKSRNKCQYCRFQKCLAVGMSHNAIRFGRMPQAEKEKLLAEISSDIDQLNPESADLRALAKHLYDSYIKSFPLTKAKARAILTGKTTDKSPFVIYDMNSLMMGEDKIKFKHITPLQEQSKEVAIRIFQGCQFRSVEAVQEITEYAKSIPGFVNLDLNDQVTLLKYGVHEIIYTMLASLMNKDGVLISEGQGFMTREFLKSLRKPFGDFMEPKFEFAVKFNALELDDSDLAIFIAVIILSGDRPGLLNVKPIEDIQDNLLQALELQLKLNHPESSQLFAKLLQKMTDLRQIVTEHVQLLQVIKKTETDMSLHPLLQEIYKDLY
Bile acid receptor (Homo sapiens), sequence (Q96RI1 whole entry, looked up): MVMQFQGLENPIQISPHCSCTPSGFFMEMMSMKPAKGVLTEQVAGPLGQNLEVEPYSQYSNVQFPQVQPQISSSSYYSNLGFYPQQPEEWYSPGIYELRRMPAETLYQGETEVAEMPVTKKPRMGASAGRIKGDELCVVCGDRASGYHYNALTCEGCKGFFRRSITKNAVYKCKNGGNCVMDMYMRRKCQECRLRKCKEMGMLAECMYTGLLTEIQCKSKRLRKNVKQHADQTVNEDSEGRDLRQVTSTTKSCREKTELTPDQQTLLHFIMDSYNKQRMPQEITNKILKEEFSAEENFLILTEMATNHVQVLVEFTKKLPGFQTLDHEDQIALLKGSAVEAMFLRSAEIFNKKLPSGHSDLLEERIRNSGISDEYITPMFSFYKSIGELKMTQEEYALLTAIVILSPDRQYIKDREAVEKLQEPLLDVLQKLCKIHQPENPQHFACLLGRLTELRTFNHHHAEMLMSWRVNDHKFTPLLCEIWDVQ

In the case of `COc1cc2c(cc1OC)[C@@]13CCN4CC5=CCOC6CC(=O)N2C1[C@H]6[C@@H]5C[C@@H]43` (some centres undefined), the Potency result (in assay [1]; in assay [2]; in [3]; with 3D7; in the assay on 7G8; in the assay with CP237) was “inactive” each time. For the same compound, the Potency result in the assay with CP260, in the assay on CP297, in the assay with DIV14, in the assay with DIV17, in the assay with Dd2 and with GB4 was “inactive” throughout. For the same compound, the Potency entry in the assay with ICS, in the assay on TAB113 and in the assay on W2 was “inactive” in each case.
With `CNC(=O)Oc1cccc2c1OC(C)(C)O2`, the result in assay [4] was inactive. The activation in assay [5] was -2.85% (inactive). The Potency result in assay [6] is “inactive”.
Regarding `O=c1ccc2cc(O[C@H]3O[C@@H](CO)[C@@H](O)[C@@H](O)[C@@H]3O)c(O)cc2o1`, the Potency result (in [1]; in assay [2]; in the assay with 7G8; in the assay on CP237; in the assay with CP260; with CP297) was “inactive” each time. Also, the Potency result in the assay with DIV14, in the assay on Dd2, in the assay with GB4, with ICS, with TAB113 and with W2 was “inactive” throughout.
In the case of `CC([C@H](O)c1ccccc1)N(C)C` (some centres undefined), the Potency entry (in [1]; in assay [2]; in assay [3]; with 3D7; with CP260; in the assay on CP297) was “inactive” throughout. Moreover, the Potency entry in the assay on TAB113 was “inactive”. Besides, the Potency is 11.2 µM (active) in the assay on 7G8 and 6.75 µM (active) in the assay with W2.
In the case of `N#Cc1c(Cl)cccc1Cl`, the activation in assay [5] is 0.597% (inactive). The call in assay [7] was inactive.
Consider `CNc1ccc(C(=O)CC(O)CCC(C)C2OC(=O)CC(O)CC(=O)CC(O)CC(O)CC(O)CC(O)CC3(O)CC(O)C(C(=O)OC)C(CC(O[C@@H]4OC(C)C(O)C(N)C4O)/C=C/C=C/C=C/C=C/C=C/C=C/C=C/C2C)O3)cc1` (some centres undefined), for which the Potency entry in the assay with 3D7, with 7G8, in the assay on CP237, in the assay on CP297, in the assay with DIV14 and with DIV17 was “inactive” each time. In addition, the Potency result with Dd2, in the assay on GB4 and in the assay with W2 was “inactive” throughout.
As for `COP(N)(=O)SC` (centres undefined), the result in assay [4] and in assay [7] was inactive. Moreover, the activation in assay [5] was -1.71% (inactive) and 14.7% (inactive); in [8] it was 0.304% (inactive) and 1.6% (inactive).
In the case of `CC(C)OC(=O)Nc1cccc(Cl)c1`, the result in [4] was inactive. For the same compound, in assay [6], the Potency result was “inactive”.
For `O=C(O)COc1cc(Cl)c(Cl)cc1Cl`, the result in assay [4] was inactive. Besides, in assay [5], the activation was -6.14% (inactive). Further, in [6], the Potency entry was “inactive”.
In the case of `COc1nc(NC(C)C)nc(NC(C)C)n1`, the outcome in assay [4] and in assay [7] was inactive. In addition, the Potency result in assay [6] was “inactive”. In addition, in [8], the activation is -2.09% (inactive).
Consider `CNC(C)[C@@H](O)c1ccccc1` (some centres undefined), for which the Potency entry (in assay [1]; in assay [2]; in assay [3]; with 3D7; in the assay on CP237; in the assay on CP260) was “inactive” each time. For the same compound, the Potency result in the assay on DIV14, with DIV17, with Dd2, with GB4, in the assay on ICS and with TAB113 was “inactive” in each case.
On to `CCc1cccc(C)c1N(C(=O)CCl)C(C)COC` (centres undefined), for which, in assay [8], the activation was -1.58% (inactive).
For `CNC(=O)CSP(=S)(OC)OC`, the Potency result in [6] is “inactive”. Further, the compound was called inactive in assay [7].
Turning to `CC(C)CC(CN)CC(=O)O` (centres undefined), the Potency result in [1], in assay [2] and in assay [3] was “inactive” throughout.
For `CC(C)N1C(=O)c2ccccc2NS1(=O)=O`, the values for the activation in assay [5] and in assay [8] were 4.24% (inactive) and -0.185% (inactive), respectively. For the same compound, the compound was classed as inactive in assay [7].
